Results: the supplement of paper PMC7411054
Counter-ions that a name gives are not always drawn.

Tests used:
Conditions in all cases: treatment time: 24 h
[1] = system: HepG2-ACTB-RAB5A; assay: lowest phenotypically active concentration; higher = less potent
Summary of the method: (§1)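 Live-cell features were measured per well and normalised to solvent control wells after fifteen gene-edited A549, HepG2 and WPMY1 reporter lines had been treated for 24 h at 0.3, 1, 3 or 9 µM in four wells each. A condition was deviating when ≥3 of 4 wells sat beyond the 95th percentile of control Euclidean distances. It was reproducible when the median replicate Pearson correlation exceeded the 95th percentile of non-replicates. Phenotypic activity demanded both.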

[2] = system: HepG2-CANX-COX4; assay: as above
Summary of the method: as §1

[3] = system: HepG2-GM130-SQSTM1; assay: as above
Summary of the method: as §1

[4] = system: HepG2-TUBA1B-RELA; assay: as above
Summary of the method: as §1

[5] = system: WPMY1-ACTB-RAB5A; assay: as above
Summary of the method: as §1

[6] = system: WPMY1-CANX-COX4; assay: as above
Summary of the method: as §1

[7] = system: WPMY1-GM130-SQSTM1; assay: as above
Summary of the method: as §1

[8] = system: WPMY1-TP53BP1-CLTA; assay: as above
Summary of the method: as §1

[9] = system: WPMY1-TUBA1B-RELA; assay: as above
Summary of the method: as §1

[10] = system: WPMY1-ACTB-RAB5A; assay: phenotypically active (imaging signature differs from DMSO and reproducible) at any of 0.3-9 uM (binary (1 = active, 0 = inactive)); higher = active
Summary of the method: as §1

CC(C)n1c(/C=C/[C@@H](O)C[C@@H](O)CC(=O)O)c(-c2ccc(F)cc2)c2ccccc21.CC(C)n1c(/C=C/[C@H](O)C[C@H](O)CC(=O)O)c(-c2ccc(F)cc2)c2ccccc21 [Fluvastatin sodium]
active: phenotypically active [10] 1
1 µM: lowest phenotypically active concentration [1] | lowest phenotypically active concentration [2] | lowest phenotypically active concentration [3] | lowest phenotypically active concentration [4] | lowest phenotypically active concentration [6] | lowest phenotypically active concentration [8] | lowest phenotypically active concentration [9]
≤ 0.3 µM: lowest phenotypically active concentration [5] | lowest phenotypically active concentration [7]

CNC(=O)c1ccccc1Sc1ccc2c(/C=C/c3ccccn3)n[nH]c2c1 [Axitinib]
active: phenotypically active [10] 1
9 µM: lowest phenotypically active concentration [5] | lowest phenotypically active concentration [6]
3 µM: lowest phenotypically active concentration [1] | lowest phenotypically active concentration [2] | lowest phenotypically active concentration [3] | lowest phenotypically active concentration [4] | lowest phenotypically active concentration [7] | lowest phenotypically active concentration [8] | lowest phenotypically active concentration [9]

COc1ccc(S(=O)(=O)N(C(C)=O)c2ccccc2/C=C/c2cc[n+]([O-])cc2)cc1
1 µM: lowest phenotypically active concentration [5] | lowest phenotypically active concentration [9]
active: phenotypically active [10] 1
3 µM: lowest phenotypically active concentration [1] | lowest phenotypically active concentration [2] | lowest phenotypically active concentration [3] | lowest phenotypically active concentration [4] | lowest phenotypically active concentration [6] | lowest phenotypically active concentration [7] | lowest phenotypically active concentration [8]

OC[C@H]1O[C@@H](n2cnc3c(NCc4ccco4)ncnc32)[C@H](O)[C@@H]1O [Kinetin riboside]
3 µM: lowest phenotypically active concentration [3] | lowest phenotypically active concentration [6] | lowest phenotypically active concentration [9]
1 µM: lowest phenotypically active concentration [1] | lowest phenotypically active concentration [2] | lowest phenotypically active concentration [4] | lowest phenotypically active concentration [5] | lowest phenotypically active concentration [7] | lowest phenotypically active concentration [8]
active: phenotypically active [10] 1

COc1c(C)cnc(Cn2cc(C#CCC(C)(C)O)c3c(Cl)nc(N)nc32)c1C
active: phenotypically active [10] 1
≤ 0.3 µM: lowest phenotypically active concentration [1] | lowest phenotypically active concentration [2] | lowest phenotypically active concentration [3] | lowest phenotypically active concentration [4] | lowest phenotypically active concentration [5] | lowest phenotypically active concentration [6] | lowest phenotypically active concentration [7] | lowest phenotypically active concentration [8] | lowest phenotypically active concentration [9]

O=C(Nc1c[nH]nc1-c1nc2cc(CN3CCOCC3)ccc2[nH]1)NC1CC1
active: phenotypically active [10] 1
≤ 0.3 µM: lowest phenotypically active concentration [1] | lowest phenotypically active concentration [2] | lowest phenotypically active concentration [3] | lowest phenotypically active concentration [4] | lowest phenotypically active concentration [5] | lowest phenotypically active concentration [6] | lowest phenotypically active concentration [7] | lowest phenotypically active concentration [8] | lowest phenotypically active concentration [9]

CN1c2ccccc2C(=O)N2CCc3c([nH]c4ccccc34)[C@H]21 [Evodiamine]
3 µM: lowest phenotypically active concentration [2] | lowest phenotypically active concentration [3] | lowest phenotypically active concentration [4]
active: phenotypically active [10] 1
1 µM: lowest phenotypically active concentration [1] | lowest phenotypically active concentration [5] | lowest phenotypically active concentration [6] | lowest phenotypically active concentration [7] | lowest phenotypically active concentration [8] | lowest phenotypically active concentration [9]

COc1ccc(N(C)c2nc(C)nc3ccccc23)cc1 [MPC 6827 hydrochloride]
≤ 0.3 µM: lowest phenotypically active concentration [1] | lowest phenotypically active concentration [2] | lowest phenotypically active concentration [3] | lowest phenotypically active concentration [4] | lowest phenotypically active concentration [5] | lowest phenotypically active concentration [6] | lowest phenotypically active concentration [7] | lowest phenotypically active concentration [8] | lowest phenotypically active concentration [9]
active: phenotypically active [10] 1

CO[C@H]1C=CC=C(C)C(=O)NC2=CC(=O)C(NCCN(C)C)=C(C[C@@H](C)C[C@H](OC)[C@H](O)[C@@H](C)C=C(C)[C@@H]1OC(N)=O)C2=O [17-DMAG hydrochloride]
active: phenotypically active [10] 1
≤ 0.3 µM: lowest phenotypically active concentration [1] | lowest phenotypically active concentration [2] | lowest phenotypically active concentration [3] | lowest phenotypically active concentration [4] | lowest phenotypically active concentration [5] | lowest phenotypically active concentration [6] | lowest phenotypically active concentration [7] | lowest phenotypically active concentration [8] | lowest phenotypically active concentration [9]

NC1(C(=O)N[C@@H](CCO)c2ccc(Cl)cc2)CCN(c2ncnc3[nH]ccc23)CC1
active: phenotypically active [10] 1
1 µM: lowest phenotypically active concentration [3] | lowest phenotypically active concentration [4] | lowest phenotypically active concentration [5] | lowest phenotypically active concentration [6] | lowest phenotypically active concentration [7] | lowest phenotypically active concentration [8] | lowest phenotypically active concentration [9]
3 µM: lowest phenotypically active concentration [1] | lowest phenotypically active concentration [2]

CCCCCCCCCCCCCCCC[n+]1ccn(Cc2ccccc2)c1C
active: phenotypically active [10] 1
1 µM: lowest phenotypically active concentration [1] | lowest phenotypically active concentration [2] | lowest phenotypically active concentration [3] | lowest phenotypically active concentration [4] | lowest phenotypically active concentration [6]
3 µM: lowest phenotypically active concentration [5] | lowest phenotypically active concentration [7] | lowest phenotypically active concentration [8] | lowest phenotypically active concentration [9]
